Rows were chosen to be rich in hits. Some 4.8% of all compounds tested hit in one or more screens of this group.
IL1B secr inh – inflammasome signaling inhibition, IL-1 beta readout; 360,000 tested, 4.7% active; activity change, % at 57.5 µM; AID 743279; THP-1 LPS/ATP IL-1B secretion, AlphaLISA, 16 h; stronger effect = lower value; in the data active = activity change below about -50%; inconclusive = mostly about -30% to -49%; note: % is set by controls: 0 for no effect and ±100 for the full control effect
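THP-1 cells pretreated 1 hr with compounds (up to 57.5 uM final), then stimulated with LPS (250 ng/mL final) plus ATP (1.25 mM final); secreted IL-1B measured by AlphaLISA after 16 hr, decreased signal indicating inhibition.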
ATXN viability – cell viability loss in ATXN counter-screen; AID 651635; 400,000 tested, 0.49% active; Potency, µM (top dose mostly 56.7 µM), hits mostly cytotoxic; S2 cells (HEK-293 line with an ATXN2-luciferase reporter) viability, CellTiter-Fluor protease fluorescence, 24 h; note: potency is the fitted concentration of half-maximal effect; nearly all actives have a fitted effect of over 40% in size
USP1 inh – inhibitors of human USP1/UAF1 deubiquitinase; 390,000 tested, 0.23% active; recombinant USP1/UAF1, Ub-Rhodamine cleavage fluorescence; O94782; Potency, µM (doses to about 57.1 µM), without a hit: at the highest dose activity change, negative = inhibition, most hits filed as inhibitors; note: potency is the fitted concentration of half-maximal effect; % is set by controls: 0 for no effect and ±100 for the full control effect; nearly all actives have a fitted effect of over 60% in size
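USP1/UAF1 complex at 1 nM was preincubated with compound for 15 min at room temperature, then Ub-Rho substrate (150nM final) was added. Fluorescence (480/540 nm) was read kinetically, 6 reads every 60 seconds.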
USP2a block – inhibitors of human ubiquitin-specific protease USP2a; O75604; USP2 core, Ub-CHOP2 coupled fluorogenic reporter, 485/531; Potency, µM (top dose mostly 38.3 µM), without a hit: top-dose activity change, negative = inhibition, usual class: inhibitors; 330,000 tested, 0.01% active; AID 463254;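 note: potency is the fitted concentration of half-maximal effect; plate controls were DMSO wells for no effect and full inhibition by NEM control for full effect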
Target sequence (O75604 whole entry, looked up): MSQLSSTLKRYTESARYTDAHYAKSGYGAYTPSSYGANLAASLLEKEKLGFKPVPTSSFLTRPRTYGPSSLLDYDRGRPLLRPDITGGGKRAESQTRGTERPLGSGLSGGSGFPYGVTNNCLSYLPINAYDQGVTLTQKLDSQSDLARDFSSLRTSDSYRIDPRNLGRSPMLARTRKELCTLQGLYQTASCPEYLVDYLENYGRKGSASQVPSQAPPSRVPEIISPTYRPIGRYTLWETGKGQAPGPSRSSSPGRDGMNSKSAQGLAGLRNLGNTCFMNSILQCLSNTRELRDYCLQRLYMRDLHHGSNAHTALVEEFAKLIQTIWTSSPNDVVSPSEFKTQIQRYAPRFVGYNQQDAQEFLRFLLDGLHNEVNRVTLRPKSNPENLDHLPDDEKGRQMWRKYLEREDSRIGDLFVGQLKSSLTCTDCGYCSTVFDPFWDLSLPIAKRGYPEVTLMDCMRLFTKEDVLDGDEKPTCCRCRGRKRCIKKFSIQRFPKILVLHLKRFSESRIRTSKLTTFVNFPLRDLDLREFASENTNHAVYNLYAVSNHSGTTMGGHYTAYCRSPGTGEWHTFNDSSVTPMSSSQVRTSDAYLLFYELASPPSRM
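USP2 core (10nM final) preincubated 30min RT with compound in 20mM Tris-HCl pH 8.0, 2mM CaCl2, 2mM beta-mercaptoethanol, 0.05% CHAPS; 25nM Ub-CHOP2 plus 25nM reporter substrate added, fluorescence (Ex485/Em531) read after 60min.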
ATXN2 expr inh – ATXN2 expression inhibition | Potency, µM (top dose mostly 57 µM), without a hit: at the top dose activity change, negative = inhibition, usual class: inhibitors | 360,000 tested, 0.72% active | HEK-293 ATXN2-luciferase reporter, luminescence, 24 h; note: potency is the fitted concentration of half-maximal effect; % is set by controls: 0 for no effect and ±100 for the full control effect; nearly all actives have a fitted effect of over 55% in size
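ATXN2-luciferase reporter cells (luciferase flanked by upstream and downstream ATXN2 gene portions) were treated 24 h at 37 °C with compounds at up to 57 uM. SteadyGlo luminescence gave expression; GF-AFC fluorescence gave viability.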
* marks the source's active call; other numbers are inactive results; i = inactive; u = inconclusive; x = not tested or not shown; ! = repeats disagree; [ ] = dose if it differs, or a comment. Unless noted, calls come from the whole dose curve; as a rule, active = well fitted curve in the direction sought with a large enough effect; inconclusive = small, poorly fitted or top-dose-only effect, or another doubt; inactive = no such curve, though single readings can be large; an effect the other way counts as inactive or inconclusive.

SMILES	IL1B secr inh	ATXN viability	USP1 inh	USP2a block	ATXN2 expr inh
O=S1(=O)OCCC(c2ccccc2)N1Cc1ccccc1 (centres undefined)	12	i	-25%	0%	3%
CC(N)Cc1cn(Cc2ccccc2)c2ccccc12 (centres undefined)	-90*	u	u	9%	-26%
Cc1ccc(CNCCc2ccccc2F)cc1	-72*	i	-11%	0%	5%
O=C(NCCN1CCC2(CC1)C(=O)NCN2c1cccc(F)c1)c1ccc2ccccc2c1	u	32µM*	x	x	13µM*
CCCNC(=O)Cn1cnc2sc(C(=O)N3CCC4(CC3)OCCO4)c(C)c2c1=O	4	i	-19%	4%	-4%
COCCCn1c(-c2ccc(OC)cc2)cc(C(=O)NC2CCCCCCC2)c1C	-53*	i	-15%	-4%	-15%
O=C(O)[C@@H](O)[C@H](O)C(=O)O	-11	i	14%	x	-1%
CN1CCC(O)(c2ccc(F)cc2)C(C(=O)c2ccc(F)cc2)C1 (centres undefined)	x	i	x	x	-12%
CN1C[C@H](CNC(=O)OCc2ccccc2)C[C@H]2c3cccc4c3c(cn4C)C[C@@H]21	x	i	x	x	x
CC(C)CCOP(=O)(c1ccc(N(C)C)cc1)C(O)c1ccc(C(C)C)cc1 (centres undefined)	-58*	u	-27%	-7%	x
CCN(CC)C(=O)Cn1cc(/C=C2\C(=O)NC(=O)N(c3ccccc3F)C2=O)c2ccccc21	-94*	u	-1%	-5%	u
Nc1ccc(C2(c3ccc(N)cc3)c3ccccc3-c3ccccc32)cc1	-171*	i	-22%	3%	x
CCOc1ccc(C2c3c(-c4ccccc4O)n[nH]c3C(=O)N2Cc2ccncc2)cc1 (centres undefined)	x	u	-27%	x	-23%
CN(C)CCO	x	i	x	x	x
C[C@H]([C@H](O)CCC(C)(C)O)[C@H]1CC[C@@]2(O)C3=CC(=O)[C@@H]4C[C@@H](O)[C@@H](O)C[C@]4(C)[C@@H]3CC[C@]12C	x	x	x	x	8%
CC(N)C(=O)NC1C2C(=C(O)CC(O)C2O)C(=O)OC1(C)C(Cl)Cl (centres undefined)	-100*	u	1%	x	1.5µM*
Cc1nonc1OCCNCCNc1ccc([N+](=O)[O-])c2cccnc12	u	u	-18%	0%	-18%
C[n+]1c2ccccc2nc2ccc(NCCO)cc21	-10	13µM*	u	-12%	-34%
NC(Cc1ccc(C(F)(F)F)cc1)c1csc(Nc2nncc3ccccc23)n1 (centres undefined)	-67*	u	x	x	u
CC1=CC(=O)C2=C(C)C[C@@H](O)[C@@H]3[C@@H](OC(=O)[C@H]3C)[C@H]12	x	i	x	x	x
CNC(C)C#Cc1ccc2oc3cc(C)c(C)cc3c(=O)c2c1 (centres undefined)	-64*	u	-32%	x	-25%
Cc1c(C(=O)N2CCC3(CC2)OCCO3)sc2ncnc(N3CCN(c4ccccn4)CC3)c12	-81*	u	-4%	1%	u
CCCCn1c(O)c(/C(CC)=N/N2CCCCC2c2cccnc2)c(=O)[nH]c1=S (centres undefined)	-64*	u	-15%	3%	-37%
Cc1ccc(C[n+]2c(-c3ccc(C)cc3)cc(-c3ccc(C)cc3)cc2-c2ccc(C)cc2)cc1	-111*	x	-25%	4%	u
O=c1c2ccccc2nc(/C=C/c2ccccc2F)n1-c1ccccc1O	-87*	i	-16%	4%	9%
SMILES	IL1B secr inh	ATXN viability	USP1 inh	USP2a block	ATXN2 expr inh
COc1ccc(NS(=O)(=O)c2ccc3c(c2)CCCN3C(=O)C2CCC2)cc1OC	x	u	-5%	x	u
O=c1[nH]c2ccccc2n1C1CCN(C(CCc2ccccc2)c2nnnn2Cc2ccccc2)CC1 (centres undefined)	-93*	8.9µM*	x	x	8.9µM*
CC(C)(C)C(=O)O[C@H]1CC[C@@]2(C)C(=CC(=O)C3C2CC[C@]2(C)C(=O)[C@@H](F)CC32)C1 (some centres undefined)	-77*	u	-22%	3%	-15%
CN1/C(=C\C=C\C2=[N+](C)c3ccc4ccccc4c3C2(C)C)C(C)(C)c2ccccc21	x	x	x	-13%	x
CC(=O)O[C@H]1C[C@@H]2OC3C=C(C)CCC3(C)[C@@]1(C)[C@@]21CO1 (some centres undefined)	-100*	u	-6%	x	u
COc1cc([N+](=O)[O-])c2nc(C)ccc2c1[N+](=O)[O-]	-3	28µM*	-19%	x	-25%
COc1ccc(-c2ccc3c(c2)CN(C(=O)NC2CCCCC2)Cc2cnnn2-3)cc1	-53*	u	x	x	-28%
O=c1oc2ccccc2c(O)c1C(CC(O)c1ccc(-c2ccc(Br)cc2)cc1)c1ccccc1 (centres undefined)	x	i	x	x	9%
O=C1NC(=O)N(c2ccc3c(c2)OCO3)C(=O)/C1=C/c1ccsc1	7	i	-5%	2%	-12%
C=C1C(=O)[C@@]23C[C@H]4[C@@H]5[C@@]6(C)CCC[C@@]57[C@@H]2[C@@H](O)[C@@H]1C[C@H]3[C@H]7N4C6	-108*	7.9µM*	15%	x	u
CNc1ccc2oc(C[C@H]3O[C@@]4(CC[C@H]3C)O[C@H]([C@H](C)C(=O)c3ccc[nH]3)[C@H](C)C[C@H]4C)nc2c1C(=O)O	39	7.1µM*	-22%	-20%	8.9µM*
CN(C)C(=O)Oc1ccc(Cl)c2ccccc12	-18	i	-12%	-1%	-10%
C[C@]12CC[C@H]3[C@@H](CCC4=CC(=O)CC[C@@H]43)[C@@H]1CC[C@@H]2OC(=O)CCc1ccccc1	x	i	x	x	-4%
COc1ccc2[nH]c(C)c(CCNCc3cn(C)c4ccccc34)c2c1	-86*	x	-10%	-2%	u
O=C(O)[C@H](O)[C@@H](O)C(=O)O	3	i	14%	0%	-4%
COc1cc2c(cc1/C=C/[N+](=O)[O-])OCO2	-11	28µM*	-22%	3%	-8%[11.3 µM]
CC(C)(C)c1ccc(/C=C2\Oc3cc(OC(=O)N4CCOCC4)ccc3C2=O)cc1	-77*	u	-15%	1%	-27%
CCOC(=O)[C@]12Cc3cc(C)ccc3[C@H]1N(Cc1ccccc1)C(=O)c1cc(OC)ccc12	-96*	32µM*	x	x	u
COc1ccc(OC)c(N2C(=O)NC(=O)/C(=C/c3ccc([N+](=O)[O-])s3)C2=O)c1	-73*	i	16µM*	-6%	18%
CC(=O)N1CCN(c2ccc(OC[C@H]3CO[C@](Cn4ccnc4)(c4ccc(Cl)cc4Cl)O3)cc2)CC1	-23	u	11%	-1%	u
CCC(c1nnnn1-c1ccc(OC)cc1)N1CCC2(CC1)C(=O)NCN2c1ccccc1 (centres undefined)	-24	u	x	x	13%
Cc1c(C(=O)Nc2ccccc2)cc(-c2ccccc2)n1CCCN1CCOCC1	-17	i	-4%	0%	-14%
CN(C)c1ccc(/C=C/[N+](=O)[O-])cc1	-64*	i	-26%	1%	30%
O=[N+]([O-])c1ccc(N2CCOCC2)c([N+](=O)[O-])c1	4	u	-3%	x	-16%
CCOc1ccc(S(=O)(=O)Nc2cccc(C(=O)N3CCN(c4ccccn4)CC3)c2)cc1	21	u	-26%	x	x
